The text below walks through data of PubChem BioAssay AID1321 (The Scripps Research Institute Molecular Screening Center, 2008).

Screen size: about 220,000 compounds; about 2,600 (1.2%) were called active.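 Rule for the calls: active = activation above the mean of all tested compounds plus 3 SD, set per screening run (cut at about 8.8% in these data); inactive = the rest.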 The sample as a whole holds a higher share of actives than the screen did.

In this assay the target is Wee1-like protein kinase (Homo sapiens) (UniProt P30291). Put plainly: compounds stabilizing Wee1-luciferase fusion – cell-based, HeLa, Wee1K328M-luciferase, luminescence, primary screen (AID 1321).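 Note: cells exposed to compound for 20 h before luminescence read; 0% = DMSO alone and 100% = MG132 at 30 µM.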 As to conditions: HeLa Luc-Wee1K328M stability, at 5 µM, active compounds read high, 100% = proteasome inhibitor MG132 effect.
For the compound `[O-][N+]12CCCCC1CCCC2CO` (configuration not stated), the reporter increase was -2.55% (inactive).

As to `O=C(NCc1ccco1)C1CCCN1S(=O)(=O)c1ccccc1C(F)(F)F` (configuration not stated), the reporter increase was -1.13% (inactive).

In the case of `CCN(CC)C(=O)CSC(Nc1cccc(F)c1)=C(C#N)C#N`, the reporter increase was -3.44% (inactive).

As for `O=C(O)C(c1ccccc1)C1(O)CCCCC1` (configuration not stated), the reporter increase is 7.89% (inactive).

For the compound `O=C(Cc1ccccc1)NCc1ccc(F)cc1`, the reporter increase is 0.79% (inactive).

Take `Cc1ccsc1/C=N/n1c(=S)[nH]nc(C)c1=O`: the reporter increase was 11.5% (active).

As for `CCN(CC(=O)Nc1ccc(Cl)c(S(=O)(=O)N(C)C)c1)Cc1nc2ccccc2c(=O)[nH]1`, the reporter increase is 9.09% (active).

For `CN(c1cccc(NC(=O)Nc2ccc(Cl)cc2)c1)S(C)(=O)=O`, the reporter increase is 4.1% (inactive).

As to `Cc1ccc(C)c(NC(=S)NNC(=O)c2csc(C)c2)c1`, the reporter increase is 1.58% (inactive).

In the case of `NC(=O)NC(=O)CSc1nc2cc([N+](=O)[O-])ccc2n1-c1cccc(C(F)(F)F)c1`, the reporter increase was 0.4% (inactive).

With `COc1ccc(-n2ncc3c(N4CCc5ccccc54)ncnc32)cc1`, the reporter increase is 8.86% (active).

Take `CSc1nnc(-c2ccc(C(F)(F)F)cn2)o1`: the reporter increase was -1.5% (inactive).

As to `CCn1c(-c2ccncc2)n[nH]c1=S`, the reporter increase was 1.46% (inactive).

As to `COc1ccc(-c2noc(CSc3ccc(C)cc3)n2)cc1`, the reporter increase is 13.7% (active).

Take `O=C(N/N=C/c1ccc([N+](=O)[O-])cc1)C(=O)N1CCCC1`: the reporter increase was 9.76% (active).

Take `COc1ccc(N(Cc2ccccc2)S(=O)(=O)c2cccc(C(=O)O)c2)cc1`: the reporter increase is 0.36% (inactive).

Take `O=C(O)c1ccc(/C=N/Nc2nc(N3CCCCC3)nc(N3CCCCC3)n2)cc1`: the reporter increase was -2.82% (inactive).

As to `CC(=O)c1cc(C#N)c(SCC(=O)Nc2nccs2)nc1C`, the reporter increase is 8.83% (active).

With `CCn1c(C(C)NC(=O)c2ccc(C)cc2)n[nH]c1=S` (configuration not stated), the reporter increase was -0.98% (inactive).

On to `O=C(NCc1cccs1)C1CCN(S(=O)(=O)c2ccc(Cl)cc2)CC1`, for which the reporter increase is 0.23% (inactive).

Consider `CC1(C)CC(CNCCC(c2ccc(F)cc2)c2ccco2)CCO1` (configuration not stated), for which the reporter increase is -2.08% (inactive).

As for `CNC(=O)c1csc(Cc2c(Cl)sc3ccc(Cl)cc23)n1`, the reporter increase was 0.14% (inactive).

`Cc1cc(C)c2c(n1)sc1c(=O)n(-c3ccccc3)c(=O)[nH]c12`: the reporter increase is 17.8% (active).

Consider `O=C(N/N=C/c1coc2ccccc2c1=O)c1cc2ccccc2o1`, for which the reporter increase was 2.23% (inactive).

As to `CC(C)N(Cc1nc(-c2ccc3c(c2)OCO3)no1)CC1CCC(=O)N1` (configuration not stated), the reporter increase was 2.1% (inactive).

Turning to `COCCCNC(=O)C1CCN(c2ccc(N3CCOCC3)nn2)CC1`, the reporter increase is -2.62% (inactive).

On to `O=C(CC1CCCCC1)NCc1ccco1`, for which the reporter increase is 0.37% (inactive).
